BoNT A protease = BoNT A light chain protease inhibition. hit rate 0.17% among 360,000. AID 588499. multiplex microsphere protease substrate cleavage, flow cytometry. inhibition, % at 10 µM; further: plate controls were buffer without enzyme for full effect and enzyme alone for no effect
PriA SSB inh = inhibitors of Klebsiella pneumoniae PriA binding to SSB C-terminal tail. AlphaScreen SSBct-PriA binding, biotinylated peptide. inhibition, % at 33 µM. hit rate 0.6% among 430,000. AID 1272365; in the data active means inhibition mostly above about 37%, no sharp cut-off; inactive means mostly below about 20%;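 further: plate controls were negative control peptide for no effect and reference peptide for full effect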
Anthrax LF prot = blocks Bacillus anthracis lethal factor protease. hit rate 0.12% among 360,000. multiplex microsphere protease cleavage assay, LF. inhibition, % at 10 µM; further: plate controls were buffer without enzyme for full effect and enzyme alone for no effect
Target sequence (P15917 whole entry, looked up): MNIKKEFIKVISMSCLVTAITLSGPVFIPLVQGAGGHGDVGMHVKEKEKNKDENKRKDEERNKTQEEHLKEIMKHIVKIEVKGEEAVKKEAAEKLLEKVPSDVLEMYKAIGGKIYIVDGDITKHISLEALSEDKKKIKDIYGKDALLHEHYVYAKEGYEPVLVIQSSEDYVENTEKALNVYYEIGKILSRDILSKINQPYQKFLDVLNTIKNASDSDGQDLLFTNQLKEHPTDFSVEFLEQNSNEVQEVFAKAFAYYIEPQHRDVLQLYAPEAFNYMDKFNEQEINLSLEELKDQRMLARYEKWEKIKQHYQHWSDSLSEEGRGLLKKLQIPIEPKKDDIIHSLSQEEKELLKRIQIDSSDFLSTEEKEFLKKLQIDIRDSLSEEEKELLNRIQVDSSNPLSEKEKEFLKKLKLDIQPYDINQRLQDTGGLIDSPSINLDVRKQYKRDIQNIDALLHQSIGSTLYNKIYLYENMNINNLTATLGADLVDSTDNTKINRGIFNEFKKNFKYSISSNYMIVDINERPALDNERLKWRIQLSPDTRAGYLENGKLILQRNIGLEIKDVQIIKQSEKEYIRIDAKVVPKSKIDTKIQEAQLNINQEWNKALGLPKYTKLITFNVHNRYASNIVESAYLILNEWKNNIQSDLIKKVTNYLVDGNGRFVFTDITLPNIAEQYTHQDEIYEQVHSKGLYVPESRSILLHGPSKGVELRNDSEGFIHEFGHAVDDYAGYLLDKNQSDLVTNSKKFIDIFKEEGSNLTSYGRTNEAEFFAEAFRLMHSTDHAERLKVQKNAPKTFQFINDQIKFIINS
Bead autofluor = counter-screen for toxin protease inhibitors: compound fluorescence; compound autofluorescence counterscreen, microsphere flow cytometry; stronger effect = higher value; fluorescence intensity (no concentration beside the values); hit rate 3.1% among 360,000; in the data active means fluorescence intensity above about 16000; inconclusive means no clear call, values can overlap the other calls
BoNT-F LC inh = blocks Botulinum neurotoxin F light chain protease; hit rate 0.22% among 360,000; AID 588497; inhibition, % at 10 µM; Multiplex microsphere protease cleavage assay, flow cytometry; in the data active means inhibition above about 35%, passing the limit was not always enough; inconclusive means no clear call, values can overlap the other calls; further: plate controls were buffer without enzyme for full effect and enzyme alone for no effect
Numbers without * were called inactive; u = inconclusive; x = no result given; ! = not active in a repeat. Only some compounds are listed: those with a hit (about 3.1% of all), similar ones and a draw of the others. Unless noted, no stated cut-off is given here; in the data, active means inhibition above about 30%; inconclusive means no clear call, values can overlap the other calls; inactive means below that.

SMILES	BoNT A protease	PriA SSB inh	Anthrax LF prot	Bead autofluor	BoNT-F LC inh
O=C(COC(=O)c1cccnc1Cl)c1ccc(Cl)cc1Cl	3.6	-39.2	-0.9	19499*	5.1
CCOC(=O)N1CCC(Nc2c(-c3ccc(C)cc3)c(=O)c2=O)CC1	0.5	-4.2	-0.2	4037	12.2
O=C(CCCn1c(=S)[nH]c2cc3c(cc2c1=O)OCO3)NC1CC1	-0.8	-12.2	-1.4	22975*	-2.4
COc1cc(NCCCCC(C)N)c2nccc(C)c2c1 (stereo not given)	-0.1	x	-13.3	3185	-42.4
O=C(COc1ccccc1)N(Cc1ccccc1)c1nc(-c2ccccc2)cs1	0.9	-2.2	-0.7	21962*	1.8
C/C=C(\C)CN1CCN(c2cccc(C)c2C)CC1	-1.5	-14.9	-4.1	9505	-6.3
Cc1cc(C(=O)Nc2nnc(-c3ccc4c(c3)OCCO4)o2)no1	x	-7.0	x	x	x
CS(=O)(=O)c1ccc(C(=O)NC2CCOC2=O)cc1 (stereo not given)	u	-10.5	-5.1	21657*	-6.1
CC(=O)Nc1ccc2ccccc2c1	-0.2	-1.6	-0.9	4183	-1.6
O=C(COc1coc(CN2CCN(c3ccc(F)cc3)CC2)cc1=O)NCc1ccco1	x	-17.0	x	x	x
O=C(CSc1ccc(-c2ccccn2)nn1)NC1CCCCC1	-1.6	72.0*!	0.0	4419	-2.7
O=C(NCCN1CCC(c2cccs2)CC1)Nc1ccccc1F	x	-2.0	x	x	x
Cc1ccc(NC(=O)/C(=C\c2ccco2)NC(=O)c2ccco2)cc1	0.1	-5.3	14.4	3098	-1.4
C[n+]1c(CCCCO)sc2ccccc21	x	-3.0	x	x	x
O=C(NCC(c1cccs1)N1CCc2ccccc21)c1ccccc1[N+](=O)[O-] (stereo not given)	x	46.0*	x	x	x
COc1ccc(NC(=O)NC2CCN(C(C)C)CC2)c(OC)c1	u	-4.2	-5.9	16455*	-0.1
CCCCCCCCCCCCCCCCSCc1ccc(O)c2ncccc12	x	59.5*	x	x	x
O=C(Nc1ccc(-c2ccc3nnc(-c4ccccn4)n3n2)cc1)c1cccc2ccccc12	x	-19.0	x	x	x
NNC(=O)c1[nH]c2ccccc2c1-c1ccccc1	-2.7	101.9*	2.3	3584	-18.7
CCN(CC)CCC(c1ccc(N(C)C)cc1)c1c(OC)cc(OC)c2c(-c3ccccc3)cc(=O)oc12 (stereo not given)	-1.4	87.2*	-4.2	4215	-15.9
CC(=O)N1CCc2[nH]c3ccc(C)cc3c2C1	-1.2	5.9	3.7	4127	u
CCOC(=O)N1CCN(C(=O)CN(c2ccc(Oc3ccccc3)cc2)S(C)(=O)=O)CC1	-0.1	1.6	-5.2	4294	0.6
O=C(Cn1ncccc1=O)NCc1cncc(-c2cccs2)c1	x	-3.0	x	x	x
CCOc1ccc(C2CC(c3ccccc3)Nc3nc(N)nn32)cc1 (stereo not given)	u	-11.2	2.8	18914*	5.4
CN(C)c1cccc(NC(=O)CCc2ccccc2)c1	11.7	53.6*	24.6	7865	74.8*
SMILES	BoNT A protease	PriA SSB inh	Anthrax LF prot	Bead autofluor	BoNT-F LC inh
c1ccc(CNc2nc(-c3ccccc3)nc3ccccc23)cc1	0.1	-39.7	10.1	3571	-14.0
O=C1N(CN2CCN(Cc3ccccc3)CC2)c2ccccc2C12OCCCO2	0.3	-6.2	3.3	4344	-3.0
CS(=O)(=O)N(CC(=O)NC1CCCCC1)Cc1ccc(Cl)cc1	-2.6	-6.2	-3.9	17256*	-5.1
O=C(CCc1ccccc1)Nc1ccc(F)cc1F	0.0	-7.1	-6.9	4987	7.1
O=C(Cc1c[nH]c2ccccc12)N1CCC(c2nnc(C3CC3)o2)CC1	x	-9.0	x	x	x
Cn1c(=O)c2c(-c3ccccc3)n(-c3cccc(O)c3)cc2n(C)c1=O	-0.6	x	-12.1	6107	-13.5
O=C(COc1ccccc1)Nc1nc(-c2ccc(Cl)cc2Cl)cs1	x	12.0	x	x	x
c1cncc(-c2nn3c(Cn4nnc5ccccc54)nnc3s2)c1	0.9	0.1	0.0	16144*	3.1
COc1ccccc1OCC(=O)Nc1cc(C)nn1-c1nc2c(cnn2-c2cccc(C)c2C)c(=O)[nH]1	x	42.0*	x	x	x
O=c1[nH]c(=S)c2c(n1CCN1CCNCC1)CCC2	x	-11.0	x	x	x
Cc1nc2c(=O)n(CC(=O)Nc3ccc(C)c(Cl)c3)nc(-c3cccs3)c2s1	x	-6.0	x	x	x
CN(C)C(=O)c1noc2cc([N+](=O)[O-])ccc12	-1.3	-7.5	-6.6	16570*	-3.6
Cc1noc(NS(=O)(=O)c2ccc(NC(=O)CSc3nnc(-c4ccccc4)n3C3CCCCC3)cc2)c1C	-1.4	0.0	-4.0	22405*	-0.4
CC(C)C(=O)c1cc2c(cc1NC(=O)c1ccccc1)OCCO2	u	-14.8	-2.3	23685*	-2.9
N#Cc1cccnc1N1CCOCC1	x	-21.0	x	x	x
COc1ccc(N2C(=O)CSC23CCCCC3)cc1	-0.8	-5.0	-7.9	21829*	-0.3
FC(F)(F)c1ccc(Sc2nnc(-c3cccs3)n2CC2CCCO2)nc1 (stereo not given)	0.5	-8.1	1.6	3590	-3.6
Cc1ccc2oc(-c3ccc(NC(=O)c4ccc5c(c4)OCO5)cc3)nc2c1	-0.5	2.7	-5.8	9825	10.1
COc1ccc(OCc2nn3c(Cn4cnc5ccccc54)nnc3s2)cc1	-1.8	-3.5	-4.9	16600*	-2.3
CN(Cc1nc2ccccc2[nH]1)C(=O)OCc1ccccc1	x	2.0	x	x	x
CCSc1nc2n(n1)[C@@H](c1ccc(OCC(N)=O)c(OC)c1)C(C(=O)OC)=C(C)N2	x	1.0	x	x	x
C=CCN1C(=O)C2(OCCCO2)c2ccccc21	-1.2	-13.6	9.7	3449	-2.1
COc1ccc(-c2nnc3ccc(OCCNC(=O)CC(C)(C)C)nn23)cc1OC	x	-32.0	x	x	x
Cc1ccc(N(CCCCN2C(=O)c3ccccc3C2=O)C(=O)c2cccs2)cc1	-0.4	65.7*	-6.8	4260	-7.0
Cc1cc(C(=O)N2CCCC2C(=O)O)c(C)o1 (stereo not given)	1.7	-19.8	-2.7	22740*	3.2
COC(=O)[C@H](CC(C)C)NC(=O)N1CCN(c2cccc(C(F)(F)F)c2)CC1	-1.1	-12.7	-1.2	23638*	-0.7
